Screening results: PubChem, Johns Hopkins Ion Channel Center
Sampled rows, rich in hits. Any-hit rate of the full collection: about 2.3%.
ANO1 block: mouse TMEM16A channel inhibition, primary screen; normalized B-score (activity score, 25-100; higher = stronger inhibition) at 10 µM; hit rate 1.2% among 310,000; HEK293 TMEM16A/YFP iodide influx fluorescence, ionomycin; Q8BHY3;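 active = ratio plate-corrected score three or more library SD toward inhibition, starting fluorescence score within five deviations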;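 note: score derived from kinetic fluorescence span divided by baseline fluorescence per well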
TMEM16A act: activators or potentiators of mouse TMEM16A chloride channel | Q8BHY3 | HEK293 TMEM16A/YFP-H148Q/I152L, iodide quench fluorescence; stronger effect = lower value | AID 623877 | B-score at 10 µM | hit rate 0.3% among 340,000;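 active = fluorescence-ratio B-score plate-corrected deviation score at least 3 library SD below zero, with starting fluorescence score within 5 deviations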;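 note: channel opened by trigger with iodide after compound preincubation; score built on the fluorescence ratio of max minus min over baseline; more negative score means more quench and so TMEM16A activation or potentiation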
CHT allo act: allosterically activates the human high affinity choline transporter | B-score at 10 µM | Q9GZV3 | CHT-expressing cells, membrane potential dye, choline EC20; stronger effect = higher value; LV-AA mutant CHT in HEK293 cells | hit rate 0.49% among 310,000;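 active = initial fluorescence not abnormally high and integrated response B-score, plate-corrected, over 3 SD above library mean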
CHT block: inhibits the human high affinity choline transporter; B-score at 10 µM; CHT-expressing cells, membrane potential dye, choline response; stronger effect = lower value; AID 488975; hit rate 0.86% among 310,000; Q9GZV3;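 active = B-score over 3 SD under the library average, and starting fluorescence ratio not unusually high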;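 note: choline stimulus applied at its EC90 after an EC20 pre-addition; B-score computed on integrated fluorescence ratio after choline addition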
CHT block conf: human CHT inhibition, confirmatory screen | shares compounds with CHT block | CHT-expressing cells, choline membrane potential dye; LV-to-AA substituted CHT, HEK293 cells | CHT activity remaining % of control (stronger effect = lower value), % at 10 µM | hit rate 70% among 2,400 | AID 493221;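 active = choline transporter activity left, mean of duplicates at 10 µM, below buffer-only control mean minus 3 SD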;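 note: depolarization triggered by choline at its EC90 following an EC20 pre-addition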
HEK293 CHT ctr: activity in parental HEK293 cells lacking CHT; membrane potential ratio readout (active if shifted either direction beyond buffer ±3SD; no single direction) at 10 µM; hit rate 4% among 2,400; membrane potential dye, choline response; active = decrease or increase beyond buffer ±3SD; shares compounds with CHT block;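 note: parental cells lack the transporter so any hit is non-specific; ratio is peak minus trough fluorescence over baseline after EC90 choline challenge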
Large screens that a line does not name were inactive (follow-up assays come after a bar, where shown).

N#CCN1CCN(CCC(=O)Nc2ccc(OCc3ccccc3)cc2)CC1	none | CHT block conf inactive | HEK293 CHT ctr inactive
COc1cccc2sc(N(CCN(C)C)C(=O)c3ccc4c(c3)CCCC4)nc12	CHT block -10 | CHT block conf 18% | HEK293 CHT ctr inactive
Cc1cccc(C=NOCCc2ccccc2)n1	none (no result: ANO1 block, CHT allo act, CHT block)
COC(=O)c1sc(NC(=O)COc2cccnc2[N+](=O)[O-])c(C(=O)OC)c1C	none (no result: ANO1 block, CHT allo act, CHT block)
Cc1ccc(S(=O)(=O)N2[C@@H](c3ccccc3F)C(C(=O)O)=CC[C@H]2c2cccc(C)c2)cc1	none
O=C(NCCCn1ccnc1)c1cn(-c2ccccc2)nc1-c1ccc(F)cc1	CHT block -6.9 | CHT block conf 36% | HEK293 CHT ctr inactive
CCN(CC)CCNC(=O)c1ccc(N2CCCCC2)c(NS(=O)(=O)c2ccc(C)cc2)c1	CHT block -5.59 | CHT block conf 48.6% | HEK293 CHT ctr 4.03
COc1ccccc1CNC(=O)OCc1nccnc1C(=O)Nc1ccc(Br)cn1	none
O=C(OCCSCCOC(=O)C1CC=CCC1)C1CC=CCC1 (configuration not stated)	none (no result: ANO1 block, CHT allo act, CHT block)
O=C(O)c1cc([N+](=O)[O-])ccc1NCc1ccccc1Cl	CHT block -5.6 | CHT block conf inactive | HEK293 CHT ctr inactive
O=C(COc1ccccc1)N1CCN(c2nnc(-c3ccccc3)c3ccccc23)CC1	CHT block -5.21 | CHT block conf inactive | HEK293 CHT ctr inactive
CCOCCCN(C)C1CCN(C(=O)c2oc3ccccc3c2NC(=O)c2ccc(F)cc2)CC1	CHT block -9.02 | CHT block conf 20.6% | HEK293 CHT ctr inactive
O=C1C(=O)N(CCN2CCOCC2)C(c2cccnc2)/C1=C(/O)c1ccc(Cl)cc1 (configuration not stated)	CHT block -9.5 | CHT block conf inactive | HEK293 CHT ctr inactive
NC(=O)CCCn1c(C(=O)c2cc(Cl)c(N)c(Cl)c2)c2ccc([N+](=O)[O-])cc2[n+]1[O-]	CHT block -8.8 | CHT block conf 17% | HEK293 CHT ctr inactive
CN(CCCCCCCCCCN(C)C(=O)Oc1cccc([N+](C)(C)C)c1)C(=O)Oc1cccc([N+](C)(C)C)c1	none
CCN(CC)CCCC(C)NC(=O)c1c(NC(=O)c2ccccc2)sc2c1CCCC2 (configuration not stated)	CHT block -7.6 | CHT block conf 39% | HEK293 CHT ctr inactive
O=C(Cn1nc(-c2ccccc2)c2ccccc2c1=O)NCC1CCCO1 (configuration not stated)	none
ON=C1c2ccccc2-c2cc(Br)ccc21	none (no result: ANO1 block, CHT allo act, CHT block)
Cc1onc(-c2ccccc2)c1C(=O)NC(=S)NNC(=O)c1ccco1	CHT block -7.24 | CHT block conf 59.3% | HEK293 CHT ctr inactive
Cc1ccc2c(c1)c1c3n2CCN(CC(N)=O)C3CCC1 (configuration not stated)	none
Cc1cc(C)nc(NS(=O)(=O)c2ccc(NC(=O)C3COc4ccccc4O3)cc2)n1 (configuration not stated)	CHT block -6.36 | CHT block conf 40.9% | HEK293 CHT ctr inactive
COc1cc(/C=N/NC(=O)c2cccc(C)c2)ccc1OCC(=O)Nc1ccccc1	none
Cc1ccc(-c2csc3ncn(CC#N)c(=O)c23)cc1C	none
CS(=O)(=O)C1=NN2C(=N)/C(=C\c3ccc(OC(=O)c4ccco4)cc3)C(=O)N=C2S1	CHT block -6.85 | CHT block conf 60.0% | HEK293 CHT ctr inactive
O=[N+]([O-])c1c(Nc2ccccc2O)cc(Cl)c2nonc12	ANO1 block 100, CHT block -8.5 | CHT block conf 38% | HEK293 CHT ctr inactive
Cn1c(SCc2nc(-c3cccs3)no2)nnc1C1CCCCC1	CHT block -7.2 | CHT block conf inactive | HEK293 CHT ctr inactive
